Only some compounds are listed: those with a hit (about 4% of all), similar ones and a draw of the others.
TRPM1 prom inh – MITF TRPM1 promoter inhibition in SK-MEL-5 cells; hit rate 0.83% among 330,000; inhibition, % at 12.5 µM; SK-MEL-5 TRPM1 promoter luciferase, 24 h;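 active = mean inhibition across replicates of 60% or more, whatever share of single replicates reaches that level; inconclusive = some that reach 60%, reason not given; inactive = mean inhibition across replicates below 60%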
HIF-2a block – blocks HIF-2a reporter activity; 786-0 RCC cells HIF-2a reporter, luciferase luminescence, overnight; inhibition, % at 18.8 µM; hit rate 0.72% among 360,000;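 active = inhibition of the luminescence signal of 40% or more relative to plate controls, in a single-dose primary screen at 18.75 µM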
Peg3 prom inh – Peg3 promoter activity inhibition. HeLa PEG-Prom luciferase reporter, luminescence, overnight. inhibition, % at 20 µM. hit rate 1.7% among 360,000. AID 588405;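 active = inhibition of at least 50% at 20 µM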
TWEAK Fn14 block – TWEAK-Fn14 signaling inhibition; hit rate 2% among 360,000; inhibition, % at 10 µM; TWEAK-stimulated Fn14 reporter cells, luciferase luminescence, 8 h; AID 1159606; in the data active = inhibition above about 50%
LMP1 NFkB inh – reduces LMP1-driven NF-kappaB luciferase signal; hit rate 0.69% among 350,000; AID 504558; LMP1-induced NF-kappaB luciferase reporter cells, luminescence; inhibition, % at 12.5 µM; in the data active = inhibition above about 41%; inconclusive = no clear call, values can overlap the other calls;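 note: 0% = neutral control wells and 100% = reference inhibitor control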
TROY signal inh – TROY signaling inhibition; Q293 LMP1-TROYcd NF-kB luciferase reporter, 4 h; inhibition, % at 10 µM; hit rate 0.98% among 360,000;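 active = compounds whose plate-normalised and pattern-corrected inhibition of the luciferase reporter signal at the single screening dose is 50% or more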
* marks the source's active call; other numbers are inactive results; ? = inconclusive; nt = not tested or not shown; ! = repeats disagree.

SMILES | TRPM1 prom inh | HIF-2a block | Peg3 prom inh | TWEAK Fn14 block | LMP1 NFkB inh | TROY signal inh
Nc1c(C(=O)NCc2ccco2)c2nc3ccccc3nc2n1Cc1ccc(F)cc1 | 2.1 | 22.4 | 8.8 | 22.4 | -5.4 | 62.5*
CCC(=O)c1cn(Cc2ccc(C#N)cc2)c2ccccc12 | -9.0 | 13.4 | 10.5 | -29.3 | -18.0 | -11.7
NC(Cc1ccc(Cl)cc1)c1csc(Nc2ccccn2)n1 (stereo not given) | nt | -27.1 | 72.9* | -29.6 | nt | -32.4
COc1cc2c(cc1OC)C13CCN4CC5CCOC6CC(=O)N2C1C6C5CC43 (stereo not given) | -1.2 | 13.6 | 12.6 | 12.4 | -15.2 | -10.1
COC(=O)C1=C(c2cccc(NC(C)=O)c2)C[C@@H]2CC[C@H]1N2C | -11.5 | 7.3 | -111.5 | 12.3 | -4.5 | 6.8
Fc1ccc(CNCCc2c[nH]c3ccccc23)cc1 | 0.1 | 12.8 | -4.9 | 6.8 | 6.8 | -3.3
CCOC(=O)C1CCN(/C=C2/C(=O)NC(=S)N(c3ccccc3F)C2=O)CC1 | 7.3 | 20.4 | 3.1 | -17.0 | -5.5 | -3.9
Cc1ncc(CN2CCCC(C(=O)c3ccc(C(C)(C)C)cc3)C2)s1 (stereo not given) | 5.0 | -83.1 | -77.3 | -1.5 | -25.4 | -4.9
CCOC(=O)[C@]12Cc3ccccc3[C@H]1N(C(C)C)C(=O)c1cc(OC)ccc12 | nt | 21.2 | nt | 10.1 | nt | 10.8
CC1OC(OC2CC(O)C3(CO)C4C(O)CC5(C)C(C6=CC(=O)OC6)CCC5(O)C4CCC3(O)C2)C(O)C(O)C1O (stereo not given) | 86.7* | 84.4* | 109.7* | 91.6* | 80.0* | 44.2
CN(C)c1ccc(/C=C/C=C/c2sc3ccccc3[n+]2C)cc1 | 63.0* | 0.2 | 28.5 | 40.9 | 21.4 | 19.6
O=C(NN=Cc1ccc(N(CCCl)CCCl)cc1Cl)c1cccnc1 | 1.8 | -12.8 | 23.8 | -6.7 | 78.4* | 18.9
CCOP(=O)(Cc1cc(C(=O)CC)c(C)o1)OCC | nt | 8.8 | 8.3 | 18.5 | nt | -26.1
Cc1[nH]c2ccccc2c1CN1CCCCC1 | -5.6 | 11.3 | -6.8 | -5.2 | -0.1 | 1.2
CCOC(=O)[C@]12Cc3cc(OC)ccc3[C@H]1N(Cc1ccccc1)C(=O)c1ccccc12 | 5.5 | 5.0 | 16.5 | 6.9 | -1.9 | -6.7
CC(O)C1C=CC=CC(=O)OC2CC3OC4C5OC5(C)CCC4(COC(=O)C4OC4(C)C(O)CO1)C2(C)C31CO1 (stereo not given) | 69.5* | 65.6* | 97.4* | 99.0* | 84.3* | 85.2*
O=c1[nH]c(O)c(N=Nc2ccc([N+](=O)[O-])cc2)c(=O)[nH]1 | 52.3 | 7.0 | 8.6 | -0.3 | 2.4 | 3.2
Cc1[nH]nc2ccc(-c3cncc(OC[C@@H](N)Cc4c[nH]c5ccccc45)c3)cc12 | 90.7* | 74.9* | 99.5* | 98.0* | 90.2* | 77.2*
Cc1cc(N(CCCl)CCCl)ccc1C=NNC(=O)c1cccnc1 | 10.5 | -25.2 | 1.9 | -53.2 | 73.9* | -5.9
CN(C)CCN(C(=O)COc1ccc(Cl)cc1)c1nc2cc3c(cc2s1)OCO3 | -9.0 | -44.6 | -74.0 | -0.6 | -1.0 | -4.7
CC(NS(C)(=O)=O)c1nnc2n1-c1ccc(Br)cc1C(c1ccccc1Cl)=NC2 (stereo not given) | -2.7 | 17.0 | 11.6 | 23.5 | 5.6 | -16.4
Cc1ccc(S(=O)(=O)NP(=O)(Oc2ccccc2)Oc2ccccc2)cc1 | 3.9 | -1.8 | 4.0 | -3.5 | 1.9 | -3.7
CN(CCc1ccccc1)Cc1c[nH]c2ccccc12 | 16.4 | 11.5 | 68.5* | 3.9 | 33.3 | -6.6
CC12CCC(=O)CC1CCC1C2C(=O)CC2(C)C1CCC2(C)O (stereo not given) | -4.7 | 2.6 | -2.5 | 0.6 | -3.2 | -13.4
CC(C)CCn1c(N)c(C(=O)OCC2CCCO2)c2nc3ccccc3nc21 (stereo not given) | 15.6 | 12.3 | 17.8 | 48.7 | -4.5 | 60.3*
SMILES | TRPM1 prom inh | HIF-2a block | Peg3 prom inh | TWEAK Fn14 block | LMP1 NFkB inh | TROY signal inh
COc1ccc(CCNCc2cccn2C)cc1 | 2.5 | 5.7 | -2.5 | -16.5 | 69.1* | 5.4
CC(=NNC(=S)N1CC2CCC(CC2)C1)c1nccs1 | 56.8 | -251.4 | -31.0 | 17.5 | 72.8* | -4.3
NCCc1cc(O)c(O)cc1O | -0.3 | 6.8 | 0.3 | 56.4*! | 4.8 | 4.4
O=C(NN=Cc1ccc(N(CCCl)CCCl)cc1)c1cc(=O)[nH]c(=O)[nH]1 | -6.8 | 2.4 | 9.7 | 4.2 | 38.8 | 2.7
Cc1ccccc1C(=O)N1Cc2cnnn2-c2ccccc2C1C#N (stereo not given) | -7.4 | 2.3 | -15.1 | 8.6 | 1.8 | -6.1
COC1=C(C)C(=O)C2=C(C1=O)C(CO)N1C(C#N)C3CC4C(C1C2N1CCOC41)N3C (stereo not given) | 75.7* | 30.2 | 94.8* | 36.7 | 85.6* | 2.2
CN1[C@@H]2CC[C@H]1CC(OC(=O)C1C=Nc3ccccc31)C2 (stereo not given in full) | -4.0 | 8.3 | -31.3 | 3.1 | 81.9* | 1.2
Nc1c(C(=O)NCc2ccco2)c2nc3ccccc3nc2n1Cc1ccccc1 | 16.0 | 12.8 | 11.9 | 50.1* | 2.1 | 43.3
OC(Cn1c2ccccc2c2ccccc21)C[n+]1cccc2ccccc21 (stereo not given) | -20.9 | 14.5 | 59.1* | -88.0 | -7.0 | -21.0
O=[N+]([O-])/C=C/c1c(Cl)cccc1Cl | 110.8* | -6.4 | 92.5* | 51.7* | -0.5 | 7.7
CN(Cc1cccc(-c2cccnc2)c1)C(=O)Oc1ccc([N+](=O)[O-])cc1 | nt | -10.8 | nt | 83.3* | nt | 55.7*
CC12CCC3C(CC=C4CC(O)CCC43C)C1C/C(=C\c1ccccc1F)C2=O (stereo not given) | -16.9 | -14.6 | 50.5* | -46.6 | -6.3 | 18.3
CCOc1cc(CNCCc2c[nH]c3ccccc23)cc(Cl)c1OCC | 3.5 | 21.1 | 94.9* | -0.1 | -10.9 | 17.2
CCOP(=O)(CCP(=O)(OCC)OCC)OCC.C[CH2][Sn]([Cl])([Cl])[CH2]C | 85.3* | -18.2 | -56.5 | 57.9* | -2.2 | 41.4
Brc1ccc2c(c1)C(OC1CN3CCC1CC3)c1ccccc1CS2 (stereo not given) | ? | 21.1 | 109.7* | -0.2 | -25.7 | -22.4
Cc1ccccc1N1CCN(C2CCCN(C(=O)Cc3c(C)noc3C)C2)CC1 (stereo not given) | -2.5 | 8.0 | 8.4 | 7.7 | 4.8 | 3.6
COCCOC(=O)c1c(N)n(Cc2ccccc2)c2nc3ccccc3nc12 | 8.1 | 14.8 | 23.5 | 19.9 | 21.3 | 65.4*
C=C(C=O)CC1CC(O)[C@]2(C)OC3CC4OC5C[C@]6(C)O[C@]7(C)CCC8OC9C[C@]%10(C)OC%11C(C)=CC(=O)OC%11CC%10OC9C[C@@H](C)C8OC7CC6O[C@]5(C)CC5OC5C4OC3CC2O1 (stereo not given in full) | 96.2* | 93.7* | 99.8* | 108.5* | 73.9* | 89.1*
CCOc1c(Cl)cc(CNCCc2c[nH]c3ccccc23)cc1OC | 0.8 | -0.5 | 59.5* | -13.3 | -7.1 | 22.9
Cc1nc2ccccc2c(=O)n1-c1ccc(Cl)c(Cl)c1 | -6.7 | -19.9 | 5.2 | 7.6 | -12.2 | -7.7

Assay outcomes as filed in PubChem.
